Among all 2,300 compounds or so, about 330 (14%) showed activity. Not all results are given here. Unmarked numbers belong to inactive results.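 The calls were made as follows: active = median modified Z-score above 1.96; inactive = 1.96 or below.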
Test system: HepG2 Srxn1-GFP reporter cells (+30 nM CDDO-Me)
Experiment: Srxn1-GFP intensity median modified Z-score relative to plate median; higher = stronger NRF2 / oxidative stress reporter activation, active = hit call of the paper
Conditions: 10 µM; exposure time: 24h
Outline: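 The per-plate modified Z-score of GFP intensity, taken as a median across replicates, is what each value represents. Three replicate plates of HepG2 Srxn1-GFP BAC reporter cells were exposed for 24 h to an NRF2 activator at 30 nM combined with compound at 10 μM (≤0.1% DMSO). Cytoplasmic GFP per cell was read from confocal images, excluding any with under 100 cells, and scaling used 1.4826 × median absolute deviation.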

Compound | Srxn1-GFP intensity median modified Z-score
CC(C)=CCC/C(C)=C/CC/C(C)=C/CO [euspeclibcmpd2192] | 1.35
CSc1nc2cc(Cl)c(Oc3cccc(Cl)c3Cl)cc2[nH]1 [euspeclibcmpd1225] | 4.92 (active)
C=C1c2cccc(O)c2C(=O)C2C(=O)[C@]3(O)C(=O)C(C(N)=O)C(=O)C(N(C)C)[C@@H]3[C@@H](O)[C@H]12 (some centres not stated) [euspeclibcmpd374] | 0.0721
NC(=O)N/N=C/c1ccc([N+](=O)[O-])o1 [euspeclibcmpd210] | 10.3 (active)
CN(C)CCOC(=O)COc1ccc(Cl)cc1 [euspeclibcmpd1131] | -0.393
CC(=O)OCC(=O)[C@@]1(O)[C@@H](C)CC2C3CC=C4CC(=O)C=C[C@]4(C)[C@@]3(F)[C@@H](O)C[C@@]21C (some centres not stated) [euspeclibcmpd2268] | 0.239
CCCCC(O)c1ccccc1 (configuration not stated) [euspeclibcmpd2082] | -0.178
Cc1cc2nc3c(=O)[nH]c(=O)nc-3n(C[C@@H](O)[C@@H](O)[C@@H](O)CO)c2cc1C [euspeclibcmpd751] | -0.238
COc1cc(C=CC(=O)O)cc(OC)c1O [euspeclibcmpd1663] | -0.0893
CC(=O)Oc1cccc(C(=O)O)c1OC(C)=O [euspeclibcmpd1107] | 0
CC(C)=CCCC(C)C1CC[C@@]2(C)C3=C(CC[C@]12C)C1(C)CC[C@H](O)C(C)(C)C1CC3 (some centres not stated) [euspeclibcmpd2336] | 0.013
O=C(C=Cc1ccccc1)c1ccc(O)cc1O [euspeclibcmpd1990] | 2.48 (active)
O=C(O)Cc1cc(I)c(Oc2ccc(O)c(I)c2)c(I)c1 [euspeclibcmpd1243] | 8.98 (active)
CC(C)/N=c1\cc2n(-c3ccc(Cl)cc3)c3ccccc3[nH]c-2cc1=Nc1ccc(Cl)cc1 [euspeclibcmpd891] | 7.89 (active)
COc1ccc(Cc2c[nH]c(=N)[nH]c2=N)cc1OC [euspeclibcmpd456] | -0.0911
Cc1onc(-c2ccccc2)c1C(=O)NC1C(=O)N2C1SC(C)(C)C2C(=O)O (stereo not drawn) [euspeclibcmpd2397] | -0.382
NC[C@H]1O[C@H](O[C@H]2C(O[C@@H]3O[C@H](CO)[C@@H](O)[C@H]3O)[C@@H](O)[C@H](N)C[C@@H]2N)[C@H](N)[C@@H](O)[C@@H]1O (stereo partly drawn) [euspeclibcmpd1069] | -0.384
O=C1OC(CN2CCOCC2)CN1/N=C/c1ccc([N+](=O)[O-])o1 (configuration not stated) [euspeclibcmpd1273] | 0.605
CONC(=O)c1cc(-c2ccccc2)nc2ccccc12 | 1.04

Compound | Srxn1-GFP intensity median modified Z-score
O=c1cc(-c2ccc(O)cc2)oc2ccc(O)cc12 [euspeclibcmpd1816] | 1.7
CCOC(=O)CCCCCCCCCCCCC1C=CCC1 (stereo not drawn) [euspeclibcmpd2000] | -0.411
O=C(O)c1cc(=O)[nH]c(=O)[nH]1 [euspeclibcmpd1192] | -0.551
N=c1ccn(C2O[C@H](CO)[C@@H](O)[C@H]2O)c(=O)[nH]1 (some centres not stated) [euspeclibcmpd2152] | -0.285
CCc1[nH]c(=N)[nH]c(=N)c1-c1ccc(Cl)cc1 [euspeclibcmpd259] | 1.02
CN1CC(=O)N2C(Cc3c([nH]c4ccccc34)[C@H]2c2ccc3c(c2)OCO3)C1=O (some centres not stated) [euspeclibcmpd833] | -0.451
O=C1CCc2ccc(OCCCCN3CCN(c4cccc(Cl)c4Cl)CC3)cc2N1 [euspeclibcmpd879] | 0.292
CC1(C(=O)O)CCC2(C)CCC3(C)C(=C2C1)CC(=O)C1C2(C)CCC(O)C(C)(C)C2CCC13C (configuration not stated) [euspeclibcmpd1963] | -0.0731
O=c1oc2cc(O)ccc2s1 [euspeclibcmpd1146] | 5.96 (active)
OC[C@@H](O)[C@@H](O[C@@H]1O[C@H](CO)[C@H](O)[C@H](O)[C@H]1O)[C@H](O)[C@@H](O)CO [euspeclibcmpd2389] | -0.142
O=C(O)c1cc(=O)c2ccccc2o1 [euspeclibcmpd1112] | -0.193
CCS(=O)(=O)N1CCCC(C(=O)NCCCN(C)OC)C1 (configuration not stated) | 0.974
COc1ccc(O)cc1 [euspeclibcmpd4] | -0.253
CC(C)C(NC(=O)[C@H](CC(=O)O)NC(=O)[C@H](CCCCN)NC(=O)[C@@H](N)CCCN=C(N)N)C(=O)N[C@@H](Cc1ccc(O)cc1)C(=O)O (some centres not stated) [euspeclibcmpd1282] | -0.1
COc1cc(C=CC(=O)CC(=O)C=Cc2ccc(O)c(OC)c2)ccc1O [euspeclibcmpd1307] | 23.5 (active)
CCNCC(O)COc1ccc(CCOC)cc1 (configuration not stated) | 1.2
COc1cc(OC)c2c(=O)c(-c3ccc4c(c3)OCO4)coc2c1 [euspeclibcmpd1964] | 0.515
CN1CCC[C@@H]1Cc1c[nH]c2ccc(CCS(=O)(=O)c3ccccc3)cc12 [euspeclibcmpd938] | -0.193

— the supplement of paper PMC10498489
